From PubChem BioAssay (NCI)
This is part of a sample that, as a whole, favours compounds with a hit. Of some 83,000 tested, about 20% had one in any assay.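 Negative percent growth values reflect cell death: -40 means 40% of the cells present at the start died, and -100 means all died.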 A number with no mark means an inactive call. Activity calls are given as the source filed them. The calls were made as follows: active = growth percent below 10; inactive = the rest.

Legend:
Assay in all cases: NCI-60 one-dose screen, 48 h (100 = growth as untreated, 0 = no growth, -100 = all killed)
Conditions in all cases: 10 µM unless noted
DU-145 prostate = system: DU-145 prostate
K-562 leukemia = system: K-562 leukemia
MALME-3M melanoma = system: MALME-3M melanoma
MDA-MB-231 breast = system: MDA-MB-231 breast
RXF 393 renal = system: RXF 393 renal
SF-268 CNS = system: SF-268 CNS
SF-295 CNS = system: SF-295 CNS
SF-539 CNS = system: SF-539 CNS
UACC-257 melanoma = system: UACC-257 melanoma
M14 melanoma = system: M14 melanoma
HCT-15 colon = system: HCT-15 colon
HT29 colon = system: HT29 colon
SNB-75 CNS = system: SNB-75 CNS
SNB-19 CNS = system: SNB-19 CNS
U251 CNS = system: U251 CNS
PC-3 prostate = system: PC-3 prostate
SK-MEL-5 melanoma = system: SK-MEL-5 melanoma
UACC-62 melanoma = system: UACC-62 melanoma
LOX IMVI melanoma = system: LOX IMVI melanoma
SK-MEL-28 melanoma = system: SK-MEL-28 melanoma

Row | Structure (SMILES) | growth (DU-145 prostate) | growth (K-562 leukemia) | growth (MALME-3M melanoma) | growth (MDA-MB-231 breast) | growth (RXF 393 renal) | growth (SF-268 CNS) | growth (SF-295 CNS) | growth (SF-539 CNS) | growth (UACC-257 melanoma) | growth (M14 melanoma) | growth (HCT-15 colon) | growth (HT29 colon) | growth (SNB-75 CNS) | growth (SNB-19 CNS) | growth (U251 CNS) | growth (PC-3 prostate) | growth (SK-MEL-5 melanoma) | growth (UACC-62 melanoma) | growth (LOX IMVI melanoma) | growth (SK-MEL-28 melanoma)
1 | COC(=O)/C=C/c1cc(OC(C)=O)c2c(c1)[C@@H](C(=O)OC)[C@H](c1ccc(OC(C)=O)c(OC(C)=O)c1)O2 | -9.78% (active) | 8.05% (active) | 48.7% | 14.1% | 37.1% | 24.2% | 23.9% | -23.9% (active) | 48.3% | 2.76% (active) | 8.71% (active) | 11.8% | -3.49% (active) | 34.6% | 18.1% | 14.3% | -42.4% (active) | 33.6% | 7.76% (active) | –
2 | Cc1cc(C)cc(NC(=O)Cn2nncc2CN2C(=O)CSC2=O)c1 | 109% | 101% | 100% | 97.5% | 113% | 101% | 103% | 94.7% | 97.3% | 106% | 99.4% | 108% | 95.1% | 100% | 102% | 100% | 103% | 94% | 91.3% | –
3 | CNCc1ccccc1CN(CC(=O)Nc1ccc2c(c1)CC1(C2)C(=O)Nc2ncccc21)C(=O)C(C)(C)C (stereo not drawn) | 112% | 107% | 99.5% | 108% | 126% | 101% | 106% | 100% | 102% | 98.7% | 111% | 105% | 83.2% | 103% | 103% | 98% | 103% | 99.8% | 97.4% | –
4 | Cc1cc(C)c2c(n1)sc1c(Nc3ccc(Cl)cc3Cl)ncnc12 | 20.3% | 42.9% | 53.4% | 58.7% | 28.8% | 17.9% | 14.3% | 4.9% (active) | 36.4% | -34.3% (active) | 46.2% | 38.9% | 39.7% | 32.4% | 25% | 50.9% | 25.5% | 15.6% | 10.2% | 61.4%
5 | COc1cc(C2CC(c3ccc(Nc4ccnc5cc(Cl)ccc45)cc3)=NN2c2ccccc2)cc(OC)c1OC (stereo not drawn) | 79.1% | 19.1% | 45.6% | 77.5% | 76.3% | 70.6% | 57.7% | 77% | 84.7% | 55.5% | 45.5% | 44.2% | 72.6% | 79.7% | 60.5% | 60.8% | 49.5% | 49.9% | 58.7% | 79.1%
6 | O=c1cc(-c2ccc3c(c2)OCCO3)oc2cc(Cl)ccc12 | 25.6% | 35.1% | -16.3% (active) | 27.3% | 55.6% | 21.1% | 19.6% | -32.7% (active) | 52.8% | 60.6% | 74.5% | -16.8% (active) | -38.5% (active) | 30.3% | 4.26% (active) | 43.3% | 76.3% | 65.1% | 32.1% | 21.4%
7 | CCN(CC)C(Cl)=Nc1ccc(Cl)cc1 | 119% | 121% | 116% | 102% | 107% | 106% | 97.1% | 106% | 98.8% | 107% | 98.1% | 97.3% | 88.5% | 95.5% | 94% | 103% | 102% | 102% | 102% | 106%
8 | COc1c(C(=O)/C=C/c2ccc(C)o2)c(O)cc2occc12 | 87.1% | 22.5% | 76.7% | 89% | 62% | 80.1% | 82.4% | 80.6% | 86.1% | 55.5% | 35.9% | 65.2% | 59.8% | 76.5% | 75.4% | 72.2% | 86.6% | 58.6% | 71.2% | –
9 | CCN(CC)CCCC(C)Nc1cnc(C(=O)Nc2ccc(Cl)c3cccnc23)cn1 (stereo not drawn) | 53.1% | -45.8% (active) | -71.8% (active) | -29.7% (active) | 18.7% | 35.8% | 63% | -73.6% (active) | -33% (active) | -73.1% (active) | 3.73% (active) | -49.4% (active) | 41.7% | 49.6% | -35.3% (active) | 39.4% | -3.7% (active) | -52.4% (active) | -83.9% (active) | –
10 | CNC(=O)c1ccccc1Sc1ccc2c(/C=C/c3ccccn3)n[nH]c2c1 | 47.5% | 6.57% (active) | 37.2% | 39.7% | 2.21% (active) | 41.9% | 40% | 3.31% (active) | 31.5% | 16.9% | 33.9% | 25.2% | 26.3% | 50.2% | 40.1% | 28.1% | 11.2% | 13% | 8.31% (active) | 40.7%
11 | N#Cc1nc(-c2cccc(Br)c2)cc(-c2ccc(Nc3nc(N4CCCCC4)nc(N4CCCCC4)n3)cc2)c1N | -39% (active) | 4.51% (active) | -80.9% (active) | -67.4% (active) | -70.9% (active) | 5.03% (active) | 82.8% | -75.9% (active) | -35.8% (active) | 2.1% (active) | -39% (active) | -24.6% (active) | -45.1% (active) | 52.7% | -15.8% (active) | 12% | -49.3% (active) | -35.9% (active) | -95.7% (active) | –
12 | CCOC(=O)C1=C(C)NC(SCc2nnc(-c3ccc(Cl)cc3)o2)=NC1c1ccc(Cl)cc1 (stereo not drawn) | 87.2% | 55.8% | 81.7% | 62.7% | 67.7% | 86% | 74.1% | 87.7% | 86.9% | 69.3% | 67.6% | 75.2% | 73.7% | 73% | 73.9% | 48.8% | 40.9% | 49.9% | 76.9% | 79.8%
13 | CCCCCc1c(C)[nH]c(/C=C2\N=C(c3ccc[nH]3)C=C2CC)c1C | -94.8% (active) | -75.8% (active) | -74.9% (active) | -94.3% (active) | -91% (active) | -75.8% (active) | -70.9% (active) | -82.7% (active) | -84.2% (active) | -96.6% (active) | -83.5% (active) | -86.9% (active) | -81.4% (active) | -95.4% (active) | -95.3% (active) | -89.3% (active) | -96.5% (active) | -97.4% (active) | -90.7% (active) | -97.4% (active)
14 | CNC(=O)c1cc(Oc2ccc(NC(=O)c3[nH]c(SC)nc3-c3ccc(F)cc3)cc2)ccn1 | 59.6% | 7.07% (active) | -7.31% (active) | 62.9% | 70.9% | 72.5% | 46.3% | 65.5% | 33.1% | 12.7% | 72.5% | 12.8% | 78.7% | 99.3% | 84.6% | 33.2% | 23.3% | 5.44% (active) | 57.7% | 22.3%
15 | N#Cc1nc(-c2ccc(Cl)cc2)cc(-c2ccc(Nc3nc(N4CCCCC4)nc(N4CCCCC4)n3)cc2)c1N | 105% | 105% | 107% | 114% | 115% | 101% | 101% | 103% | 105% | 104% | 108% | 113% | 81.5% | 104% | 102% | 91.6% | 97.6% | 106% | 95.8% | –
16 | COc1ccc([C@@H]2[C@@H](Cl)C(=O)N2c2cc(OC)c(OC)c(OC)c2)cc1C | 12.9% | 9.59% (active) | 76% | 18.3% | 19.8% | 30.2% | 15.7% | 3.27% (active) | 80.7% | 11.7% | 15.8% | 11.1% | 75.6% | 33.6% | 12.9% | 28.9% | -13.8% (active) | 35.3% | 24.4% | 70.7%
